Inconclusive results are not listed. Activity calls are given as the source filed them. The calls were made as follows, unless noted: active = hit-call score of the fitted dose curve at least 0.9, where 1 is the maximum; inconclusive = response in the unintended direction; inactive = score below 0.9.
What was measured:
[1] = ATG_XTT_Cytotoxicity: Cytotoxicity Assessment in the Attagene TRANS-FACTORIAL HepG2 Assay (AID 2283584)
Summary of the method: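 HepG2 human liver cells, transiently transfected with multiple GAL4-UAS reporter units, were dosed and read at 24 h by XTT as cell number. Loss of signal was fitted relative to DMSO negative control baseline.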

[2] = read-out: Signal transducer and activator of transcription 3 (Homo sapiens) (UniProt P40763); assay: LTEA_HepaRG_STAT3: Life Technologies and Expression Analysis (LTEA) Assay for Signal transducer and activator of transcription (STAT3) using HepaRG (AID 2283529; active = hit-call score of the fitted dose curve at least 0.9, where 1 is the maximum; inactive = score below 0.9); settings: mRNA level, 48 h; actives raise or lower the signal
Summary of the method: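 Differentiated HepaRG cells, serum-free induction medium, dosed 48 h in duplicate, 8 half-log concentrations from 100 uM in 0.5% DMSO. STAT3 mRNA by qRT-PCR, normalised to ACTB, GAPDH, POLR2A; bidirectional fit versus DMSO.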

[3] = read-out: solute carrier (SLCO1B1), SLCO1B1 (gene 10599); assay: LTEA_HepaRG_SLCO1B1: Life Technologies and Expression Analysis (LTEA) Assay for solute carrier (SLCO1B1) using HepaRG (AID 2283530; active = hit-call score of the fitted dose curve at least 0.9, where 1 is the maximum; inactive = score below 0.9); settings: mRNA level, 48 h; actives raise or lower the signal
Summary of the method: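 Differentiated human HepaRG cells, plated 48 h, switched to serum-free induction medium and exposed in duplicate for 48 h to 8 half-log concentrations (top 100 uM) in 0.5% DMSO. SLCO1B1 mRNA by TaqMan qRT-PCR, normalized to ACTB/GAPDH/POLR2A.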

[4] = read-out: sulfotransferase 2A1 (SULT2A1), SULT2A1 (gene 6822); assay: LTEA_HepaRG_SULT2A1: Life Technologies and Expression Analysis (LTEA) Assay for sulfotransferase 2A1 (SULT2A1) using HepaRG (AID 2283531; active = hit-call score of the fitted dose curve at least 0.9, where 1 is the maximum; inactive = score below 0.9); settings: mRNA level, 48 h; actives raise or lower the signal
Summary of the method: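 Differentiated human HepaRG cells in serum-free induction medium were exposed for 48 h to eight half-log concentrations (top 100 uM, 0.5% DMSO). SULT2A1 mRNA was measured by qRT-PCR, normalized to ACTB, GAPDH and POLR2A, and fitted bidirectionally against DMSO.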

[5] = read-out: Transforming Growth Factor (TGFA), TGFA (gene 7039); assay: LTEA_HepaRG_TGFA: Life Technologies and Expression Analysis (LTEA) Assay for Transforming Growth Factor (TGFA) using HepaRG (AID 2283532; active = hit-call score of the fitted dose curve at least 0.9, where 1 is the maximum; inactive = score below 0.9); settings: mRNA level, 48 h; actives raise or lower the signal
Summary of the method: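 Differentiated HepaRG cells exposed 48 hours in serum-free induction medium, 0.5% DMSO vehicle, 8-point half-log series from 100 uM, in duplicate. TGFA mRNA by TaqMan qRT-PCR, normalised to ACTB, GAPDH, POLR2A; bidirectional fit versus DMSO.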

[6] = read-out: Transforming Growth Factor (TGFB1), TGFB1 (gene 7040); assay: LTEA_HepaRG_TGFB1: Life Technologies and Expression Analysis (LTEA) Assay for Transforming Growth Factor (TGFB1) Transporter using HepaRG (AID 2283533; active = hit-call score of the fitted dose curve at least 0.9, where 1 is the maximum; inactive = score below 0.9); settings: mRNA level, 48 h; actives raise or lower the signal
Summary of the method: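 Differentiated human HepaRG cells in serum-free induction medium were exposed in duplicate for 48 h to eight concentrations (top 100 uM, half-log steps, 0.5% DMSO). TGFB1 mRNA was quantified by qRT-PCR, normalized to ACTB, GAPDH, POLR2A, and fitted bidirectionally against DMSO.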

TIMP1, TIMP1 (gene 7076) = assay: LTEA_HepaRG_TIMP1: Life Technologies and Expression Analysis (LTEA) Assay for TIMP1 using HepaRG (AID 2283534; active = hit-call score of the fitted dose curve at least 0.9, where 1 is the maximum; inactive = score below 0.9;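 also: TaqMan qRT-PCR signal normalized to ACTB GAPDH and POLR2A housekeeping genes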); settings: mRNA level, 48 h; actives raise or lower the signal
Summary of the method: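 Differentiated human HepaRG cells in serum-free induction medium were exposed 48 h to chemicals (8 half-log concentrations, top 100 uM, 0.5% DMSO). TIMP1 mRNA was quantified by TaqMan qRT-PCR, normalized to ACTB/GAPDH/POLR2A; bidirectional fit versus DMSO.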

[7] = read-out: Tumor necrosis factor receptor 1 (TNFRSF1A), TNFRSF1A (gene 7132); assay: LTEA_HepaRG_TNFRSF1A: Life Technologies and Expression Analysis (LTEA) Assay for Tumor necrosis factor receptor 1 (TNFRSF1A) using HepaRG (AID 2283535; active = hit-call score of the fitted dose curve at least 0.9, where 1 is the maximum; inactive = score below 0.9); settings: mRNA level, 48 h; actives raise or lower the signal
Summary of the method: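 Differentiated human HepaRG cells were exposed in duplicate for 48 h in serum-free induction medium to eight concentrations (top 100 uM, half-log steps, 0.5% DMSO). TNFRSF1A mRNA was quantified by qRT-PCR, normalized to ACTB, GAPDH and POLR2A, then fitted bidirectionally against DMSO.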

[8] = read-out: Thyroid Hormone Responsive (THRSP), THRSP (gene 7069); assay: LTEA_HepaRG_THRSP: Life Technologies and Expression Analysis (LTEA) Assay for Thyroid Hormone Responsive (THRSP) using HepaRG (AID 2283536; active = hit-call score of the fitted dose curve at least 0.9, where 1 is the maximum; inactive = score below 0.9); settings: mRNA level, 48 h; actives raise or lower the signal
Summary of the method: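 Differentiated HepaRG cells treated 48 h in serum-free induction medium with 8 half-log concentrations up to 100 uM (0.5% DMSO), duplicates. THRSP mRNA by TaqMan qRT-PCR normalised to ACTB, GAPDH, POLR2A; bidirectional fit versus DMSO.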

[9] = read-out: Cellular tumor antigen p53 (Homo sapiens) (UniProt P04637); assay: LTEA_HepaRG_TP53: Life Technologies and Expression Analysis (LTEA) Assay for Tumor Protein P53 (TP53) using HepaRG (AID 2283537; active = hit-call score of the fitted dose curve at least 0.9, where 1 is the maximum; inactive = score below 0.9); settings: mRNA level, 48 h; actives raise or lower the signal
Summary of the method: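 HepaRG, 48 h exposure, top 100 uM, half-log 8-point, 0.5% DMSO vehicle, duplicates. Read: TP53 mRNA by TaqMan qRT-PCR, normalised to ACTB/GAPDH/POLR2A; bidirectional fit vs DMSO.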

[10] = read-out: UDP glucuronosyltransferase (UGT1A1), UGT1A1 (gene 54658); assay: LTEA_HepaRG_UGT1A1: Life Technologies and Expression Analysis (LTEA) Assay for UDP glucuronosyltransferase (UGT1A1) using HepaRG (AID 2283538; active = hit-call score of the fitted dose curve at least 0.9, where 1 is the maximum; inactive = score below 0.9); settings: mRNA level, 48 h; actives raise or lower the signal
Summary of the method: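 HepaRG cells, 0.5% DMSO vehicle, 48 h exposure in serum-free induction medium to 8-point half-log series topping at 100 uM, in duplicate. UGT1A1 mRNA by Fluidigm qRT-PCR, normalized to ACTB/GAPDH/POLR2A; bidirectional fit versus DMSO.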

[11] = read-out: UDP glucuronosyltransferase (UGT1A6), UGT1A6 (gene 54578); assay: LTEA_HepaRG_UGT1A6: Life Technologies and Expression Analysis (LTEA) Assay for UDP glucuronosyltransferase (UGT1A6) using HepaRG (AID 2283539; active = hit-call score of the fitted dose curve at least 0.9, where 1 is the maximum; inactive = score below 0.9); settings: mRNA level, 48 h; actives raise or lower the signal
Summary of the method: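 Human HepaRG cells were dosed for 48 h in serum-free induction medium with 0.5% DMSO vehicle, eight-point half-log series from 100 uM, in duplicate. UGT1A6 mRNA was measured by qRT-PCR, normalized to ACTB, GAPDH, POLR2A, and fitted bidirectionally against DMSO.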

[12] = read-out: X-box binding protein 1 (XBP1), XBP1 (gene 7494); assay: LTEA_HepaRG_XBP1: Life Technologies and Expression Analysis (LTEA) Assay for X-box binding protein 1 (XBP1) using HepaRG (AID 2283540; active = hit-call score of the fitted dose curve at least 0.9, where 1 is the maximum; inactive = score below 0.9); settings: mRNA level, 48 h; actives raise or lower the signal
Summary of the method: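 Differentiated human HepaRG cells in serum-free induction medium were exposed in duplicate for 48 h to eight half-log concentrations up to 100 uM in 0.5% DMSO. XBP1 mRNA was quantified by qRT-PCR, normalised to ACTB, GAPDH and POLR2A, with bidirectional fitting against DMSO.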

[13] = LTEA_HepaRG_LDH_cytotoxicity: Cytotoxicity Assessment in the Life Technologies and Expression Analysis (LTEA) Assay (AID 2283563)
Summary of the method: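 Differentiated human HepaRG cells, plated 48 h beforehand, were switched to serum-free induction medium and exposed for 48 h to eight half-log concentrations (top 100 uM) in 0.5% DMSO. LDH was measured in spent medium; activity was fitted relative to DMSO vehicle.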

[14] = TOX21_p53_BLA_p2_viability: Viability Assessment in the Tox21 HCT-116 p53 Agonism Beta-lactamase Assay, Phase 2 (AID 2283591);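 also: compound exposure lasted 16 h at 37 °C; actives lower the ATP signal meaning cytotoxicity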
Summary of the method: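 HCT116 p53-bla cells, 4000/well, dosed after 5 h plating (217-fold dilution of DMSO stocks) and incubated 16 h at 37C. Viability taken as cellular ATP by CellTiter-Glo luminescence after 30 min RT; signal loss marks cytotoxicity.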

[15] = biological target: Cellular tumor antigen p53 (Homo sapiens) (UniProt P04637); assay: TOX21_p53_BLA_p2_ratio: Tox21 HCT-116 p53 Agonism Beta-lactamase Assay, Ratio, Phase 2 (AID 2283592)
Summary of the method: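 HCT116 cells carrying a p53-responsive beta-lactamase reporter were plated, incubated 5 h at 37C, then dosed with compounds in DMSO (217-fold dilution) for 16 h. CCF4-AM substrate was added for 2 h at room temperature; the 460/530 nm emission ratio gave gain-of-signal activity relative to DMSO.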

[16] = biological target: Cellular tumor antigen p53 (Homo sapiens) (UniProt P04637); assay: TOX21_p53_BLA_p3_ratio: Tox21 HCT-116 p53 Agonism Beta-lactamase Assay, Ratio, Phase 3 (AID 2283596)
Summary of the method: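 HCT116 p53-bla cells (4000/well) given compound in DMSO (217-fold dilution) after 5 h, incubated 16 h at 37C. CCF4-AM substrate 2 h at room temperature; 460/530 nm emission ratio, gain fitted against DMSO.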

[17] = TOX21_p53_BLA_p4_viability: Viability Assessment in the Tox21 HCT-116 p53 Agonism Beta-lactamase Assay, Phase 4 (AID 2283597);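 also: hits lower the luminescence signal meaning cytotoxicity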
Summary of the method: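 HCT116 p53-bla cells (4000/well) rested 5 h at 37C, then received compounds in DMSO (217-fold dilution) for 16 h at 37C, 5% CO2. CellTiter-Glo was added after the CCF4-AM read, and luminescence was read after 30 min at room temperature.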

[18] = biological target: Cellular tumor antigen p53 (Homo sapiens) (UniProt P04637); assay: TOX21_p53_BLA_p5_ratio: Tox21 HCT-116 p53 Agonism Beta-lactamase Assay, Ratio, Phase 5 (AID 2283599)
Summary of the method: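 HCT-116 p53-bla cells (4000/well) plated 5 h, dosed with compound (217-fold DMSO dilution) for 16 h at 37 C; CCF4-AM substrate 2 h at room temperature. Activity is the 460/530 nm emission ratio (405 nm excitation), fitted in gain-of-signal direction versus DMSO.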

Cellular tumor antigen p53 (Homo sapiens), sequence (P04637 whole entry, looked up): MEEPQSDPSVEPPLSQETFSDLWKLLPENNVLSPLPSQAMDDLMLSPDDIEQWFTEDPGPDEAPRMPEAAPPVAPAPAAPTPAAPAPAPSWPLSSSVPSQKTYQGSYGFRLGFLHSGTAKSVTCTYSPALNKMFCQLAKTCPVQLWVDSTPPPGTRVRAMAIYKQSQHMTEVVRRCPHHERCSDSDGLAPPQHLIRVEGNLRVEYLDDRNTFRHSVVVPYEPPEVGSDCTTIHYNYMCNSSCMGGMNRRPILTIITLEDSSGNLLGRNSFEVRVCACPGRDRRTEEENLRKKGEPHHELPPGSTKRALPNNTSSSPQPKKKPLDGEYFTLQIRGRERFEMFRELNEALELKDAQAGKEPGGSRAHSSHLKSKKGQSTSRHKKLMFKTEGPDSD
Signal transducer and activator of transcription 3 (Homo sapiens), sequence (P40763 whole entry, looked up): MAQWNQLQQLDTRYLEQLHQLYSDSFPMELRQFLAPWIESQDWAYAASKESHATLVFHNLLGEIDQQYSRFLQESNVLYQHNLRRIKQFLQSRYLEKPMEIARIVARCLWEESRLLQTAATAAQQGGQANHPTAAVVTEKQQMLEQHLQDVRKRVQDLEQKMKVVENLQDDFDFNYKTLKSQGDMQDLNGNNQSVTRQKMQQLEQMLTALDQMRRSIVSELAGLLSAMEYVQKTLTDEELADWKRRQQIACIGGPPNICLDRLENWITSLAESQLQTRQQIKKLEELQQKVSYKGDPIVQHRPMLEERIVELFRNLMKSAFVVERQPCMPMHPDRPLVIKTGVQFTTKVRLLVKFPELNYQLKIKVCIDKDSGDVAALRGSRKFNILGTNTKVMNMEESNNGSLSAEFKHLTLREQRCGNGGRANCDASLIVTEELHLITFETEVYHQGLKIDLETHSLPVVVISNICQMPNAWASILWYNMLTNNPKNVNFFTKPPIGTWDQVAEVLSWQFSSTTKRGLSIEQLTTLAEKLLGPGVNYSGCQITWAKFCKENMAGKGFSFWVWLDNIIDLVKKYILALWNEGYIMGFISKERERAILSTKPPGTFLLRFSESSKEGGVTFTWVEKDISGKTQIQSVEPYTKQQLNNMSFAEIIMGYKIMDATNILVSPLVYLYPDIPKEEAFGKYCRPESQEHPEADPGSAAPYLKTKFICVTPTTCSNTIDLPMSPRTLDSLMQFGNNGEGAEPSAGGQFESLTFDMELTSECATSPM

## CCn1cc(C(=O)O)c(=O)c2ccc(C)nc21
[1]
  outcome: inactive

## C=C1CC[C@H]2O[C@]2(C)CC[C@@H]2[C@@H]1CC2(C)C
[1]
  outcome: inactive

## CCCCOCCOCCO
[2]
  outcome: inactive
[3]
  outcome: inactive
[4]
  outcome: inactive
[5]
  outcome: inactive
[6]
  outcome: inactive
TIMP1, TIMP1 (gene 7076)
  outcome: inactive
[7]
  outcome: inactive
[8]
  outcome: inactive
[9]
  outcome: inactive
[10]
  AC50: 50 µM (active)
[11]
  outcome: inactive
[12]
  outcome: inactive
[13]
  outcome: inactive
[1]
  outcome: inactive
[14]
  outcome: inactive
[15]
  outcome: inactive
[16]
  outcome: inactive
[17]
  outcome: inactive
[18]
  outcome: inactive

## C1CCCNCC1
[1]
  outcome: inactive
